# Test results published in PubChem BioAssay AID1220 (Sanford-Burnham Center for Chemical Genomics, 2008).
# The campaign covered roughly 190,000 compounds. About 1,300 (0.68%) were called active. No stated cut-off is given here; in the data, active means inhibition above about 50%; inactive means the rest. Many of the other results were omitted from the sample, so actives are more common in it than they were.
# Biological target: Mannose-6-phosphate isomerase (Homo sapiens) (UniProt P34949)
# Experiment: human PMI inhibitors, high substrate, primary screen, biochemical, fluorescence intensity, high mannose 6-phosphate (AID 1220)
# Conditions: recombinant PMI enzyme, coupled fluorescence intensity; at 20 µM; active compounds read high
# Mannose-6-phosphate isomerase (Homo sapiens), sequence (P34949 whole entry, looked up): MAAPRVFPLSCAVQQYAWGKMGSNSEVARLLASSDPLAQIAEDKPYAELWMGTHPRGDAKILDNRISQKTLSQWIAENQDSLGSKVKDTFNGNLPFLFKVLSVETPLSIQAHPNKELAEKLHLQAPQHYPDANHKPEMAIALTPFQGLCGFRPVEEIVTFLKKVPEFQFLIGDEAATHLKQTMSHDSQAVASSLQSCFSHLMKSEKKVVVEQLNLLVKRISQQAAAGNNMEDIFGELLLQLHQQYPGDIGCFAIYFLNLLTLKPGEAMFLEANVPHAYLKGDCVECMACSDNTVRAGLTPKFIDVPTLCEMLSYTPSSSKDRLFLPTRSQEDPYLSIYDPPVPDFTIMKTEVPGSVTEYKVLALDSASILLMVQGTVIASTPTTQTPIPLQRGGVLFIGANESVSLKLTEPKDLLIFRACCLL
row,Structure (SMILES),inhibition
1,COc1ccc(P2(=O)Nc3ccccc3N2)cc1,52.2% (active)
2,CC(C)CCNC(=O)c1c(N)n(Cc2ccc3c(c2)OCO3)c2nc3ccccc3nc12,41.6% (inactive)
3,CN1C(=O)C(=Cc2ccccc2OCc2ccccc2Cl)C(=O)N(C)C1=O,-9.8% (inactive)
4,COc1ccc(N2C(=O)NC(=O)/C(=C/c3ccc4c(c3)Cc3ccccc3-4)C2=O)cc1,-32.8% (inactive)
5,CN1CCN(c2ccc(F)cc2N)CC1,-0.9% (inactive)
6,CC(NC(=O)Oc1ccccc1)C(c1cccs1)N1CCOCC1 (stereo not drawn),3% (inactive)
7,Cc1ccc2cc(C=C(C#N)C#N)c(Cl)nc2c1,57.1% (active)
8,CCC(C)NC(=O)c1c(N)n(CC2CCCO2)c2nc3ccccc3nc12 (stereo not drawn),64.3% (active)
9,CCC[N+]12CCC(CC1)C(=C(c1ccccc1)c1ccccc1)C2,5.9% (inactive)
10,COc1ccc(OC)c(N2C(=O)NC(=O)C3(Cc4cc(C)ccc4N(C)C3)C2=O)c1 (stereo not drawn),-2.8% (inactive)
11,COc1cccc(C2CC3C(=O)C=CC2N3Cc2ccccc2)c1 (stereo not drawn),61.2% (active)
12,COc1cccc(NC(=O)CN2CC(c3ccccc3)CC2=O)c1 (stereo not drawn),-4.8% (inactive)
13,CCn1nc(/C=C/c2ccccc2)nc2c(=O)n(C)c(=O)nc1-2,46.6% (inactive)
14,O=C(c1ccccc1)c1ccc(N=Nc2c(O)[nH]c(=O)[nH]c2=O)cc1,-8.7% (inactive)
15,O=C1C2CCN(CC2)C1Cc1ccc(OCc2ccccc2)cc1 (stereo not drawn),1.5% (inactive)
16,CCCCNC(=O)c1c(N)n(Cc2ccc3c(c2)OCO3)c2nc3ccccc3nc12,69.1% (active)
17,Cc1cc(C=O)c(C)n1CC1CCCO1 (stereo not drawn),-8.4% (inactive)
18,NC(=O)c1ccc(N=Nc2c(O)[nH]c(=O)[nH]c2=O)cc1,2.6% (inactive)
19,Cn1ncnc2c(=O)n(C)c(=O)nc1-2,61.6% (active)
20,CC(C)OCCCNC(=O)c1c(N)n(CC2CCCO2)c2nc3ccccc3nc12 (stereo not drawn),22.1% (inactive)
21,O[C@H]1C2CCC1C(N1CCCCC1)CC2 (stereo partly drawn),5.7% (inactive)
22,CCn1nc(-c2ccccc2)nc2c(=O)n(C)c(=O)nc1-2,7.6% (inactive)
23,O=C(N=Nc1c(O)[nH]c(=O)[nH]c1=O)C1COc2cc3ccccc3cc2O1 (stereo not drawn),51.7% (active)
24,O=C1/C(=C/c2cc([N+](=O)[O-])ccc2Cl)N2CCC1CC2,-0.3% (inactive)
25,COc1ccc2ccc(O)c(CN3CC=C(c4ccccc4)CC3)c2c1,57.7% (active)

row,Structure (SMILES),inhibition
1,COc1ccc(C(=O)C2CCCN(C3CSCCSC3)C2)cc1OC (stereo not drawn),8.3% (inactive)
2,O=C(N=Nc1c(O)[nH]c(=O)[nH]c1=O)C1COc2ccccc2O1 (stereo not drawn),56.6% (active)
3,CCN1CCN(c2ccc(N)cc2)CC1,35.6% (inactive)
4,CCN(CC)CCCN=C(C)c1c(O)n(C2CCCCC2)c(=O)[nH]c1=O,-9.1% (inactive)
5,CC(C)N1CCN(c2ccc(O)cc2)CC1,65% (active)
6,CCOC(=O)C(NC(C)=O)C(OC(C)=O)c1cccc(N(CCCl)CCCl)c1 (stereo not drawn),-101% (inactive)
7,O=C(CN1CCOCC1)NCC(=O)Nc1ccc(Br)cc1C(=O)c1ccccc1,-0.3% (inactive)
8,CCCCn1c(NS(=O)(=O)c2ccccc2)c(C(=O)OCC)c2nc3ccccc3nc21,42.5% (inactive)
9,CC(NCc1ccccc1Cl)C(O)c1ccccc1 (stereo not drawn),-3.1% (inactive)
10,CCCCn1c(NC(=O)c2ccc(Br)o2)c(C(=O)OCC)c2nc3ccccc3nc21,56.4% (active)
11,CC(=O)NC1C(OC(=O)Cc2ccccc2)OC(COC(C)=O)C(OC(C)=O)C1OC(C)=O (stereo not drawn),-6% (inactive)
12,COCCNC(=O)c1c(NC(=O)c2ccc(Br)o2)n(Cc2ccccc2)c2nc3ccccc3nc12,46.5% (inactive)
13,COc1cccc(CN2CCCCC2c2cccnc2)c1 (stereo not drawn),-2.6% (inactive)
14,CN1CCN(c2ccc(N)cc2)CC1,11.3% (inactive)
15,CC(C)CNC(=O)c1c(N)n(Cc2ccc3c(c2)OCO3)c2nc3ccccc3nc12,35.4% (inactive)
16,CCC(C)NC(=O)c1c(N)n(Cc2ccc3c(c2)OCO3)c2nc3ccccc3nc12 (stereo not drawn),61.1% (active)
17,O=C1/C(=C/c2ccc3c(c2)OCO3)N2CCC1CC2,-2.8% (inactive)
18,O=C1/C(=C\c2ccc3c(c2)OCO3)N2CCC1CC2,5.7% (inactive)
19,COc1ccc(-c2nc3ccccc3c(=O)n2-c2cccnc2)cc1,-2.9% (inactive)
20,COc1ccc(-c2cc(=NCCC(=O)O)c3cc(C)ccc3o2)cc1,3.9% (inactive)
21,COc1cccc(C(=O)C2CCCN(Cc3ccon3)C2)c1 (stereo not drawn),8.8% (inactive)
22,COc1ccc2c(CN3CC=C(c4ccccc4)CC3)cc(=O)oc2c1,14.2% (inactive)
23,OCC12COC3c4ccccc4C(OC1)N32 (stereo not drawn),5.1% (inactive)
24,CCOC(=O)c1c(-n2c(C)cc(/C=C3\C(=O)NC(=O)N(C)C3=O)c2C)sc2c1CCCC2,12.7% (inactive)
25,CCSc1cc(C2C(C#N)=C(N)Oc3n[nH]c(C)c32)c(C)o1 (stereo not drawn),-0.6% (inactive)

row,Structure (SMILES),inhibition
1,CC(C)CCOC(=O)c1c(N)n(CC2CCCO2)c2nc3ccccc3nc12 (stereo not drawn),5.9% (inactive)
2,CCCNC(=O)c1c(N)n(CC2CCCO2)c2nc3ccccc3nc12 (stereo not drawn),56.1% (active)
3,CNc1cc(N2CCN(C)CC2)ccc1[N+](=O)[O-],28.3% (inactive)
4,CCCCn1c(N)c(C(=O)OCC2CCCO2)c2nc3ccccc3nc21 (stereo not drawn),12% (inactive)
5,CCCCn1c(NS(=O)(=O)c2ccc(C)cc2)c(C(=O)OCC)c2nc3ccccc3nc21,52.3% (active)
6,Nc1c(C(=O)NC2CCCC2)c2nc3ccccc3nc2n1CC1CCCO1 (stereo not drawn),62.2% (active)
7,COc1ccc(OC)c(N2Cc3ccccc3C2=N)c1,-9.9% (inactive)
8,O=c1[nH]c(O)c(N=Nc2ccc([N+](=O)[O-])cc2)c(=O)[nH]1,-7.5% (inactive)
9,CCN(CC)P(=S)(c1c(C)nc2ccccn12)c1c(C)nc2ccccn12,-6.3% (inactive)
10,CC(=O)c1ccc2c(c1)C1C(Cl)C(Sc3ccccc3[N+](=O)[O-])CC1C(c1ccccc1[N+](=O)[O-])N2 (stereo not drawn),63.2% (active)
11,O=C1/C(=C/c2cc3c(cc2Cl)OCO3)N2CCC1CC2,51% (active)
12,Cc1ccc(-c2nn(Cc3ccccc3)cc2C=O)cc1,3.6% (inactive)
13,CCCCn1c(O)c(C(CC)=NCCN2CCOCC2)c(=O)[nH]c1=O,-61.4% (inactive)
14,C=CCn1c(O)c(C(CC)=Nc2ccccc2NC(C)=O)c(=O)[nH]c1=O,0.5% (inactive)
15,CC(=O)c1ccc2c(c1)C1C(Cl)C(Sc3ccccc3[N+](=O)[O-])CC1C(C(=O)O)N2 (stereo not drawn),-51.9% (inactive)
16,COc1ccc(NP(=O)(Nc2ccc(OC)cc2)Oc2ccccc2)cc1,-1.9% (inactive)
17,Cc1cc(N2CCCC2)ccc1C=C(C#N)C#N,7.1% (inactive)
18,CCCCn1c(N)c(C(=O)NCCN2CCOCC2)c2nc3ccccc3nc21,48.6% (inactive)
19,COc1ccc(OP(=O)(Nc2ccccc2)Nc2ccccc2)cc1,-14.6% (inactive)
20,COc1ccc(N=Cc2c(O)n(Cc3cccs3)c(=O)[nH]c2=O)cc1,0.9% (inactive)
21,Cc1cc(=O)n(-c2ccccc2)n1-c1ccccc1,-4.7% (inactive)
22,CC(=O)c1ccc2c(c1)C1C(Cl)C(Sc3ccccc3[N+](=O)[O-])CC1C(c1ccccc1)N2 (stereo not drawn),-67.2% (inactive)
23,O=[N+]([O-])c1ccc(N2CCOCC2)c2ccncc12,55.8% (active)
24,CCN(CC)CC(O)c1ccc(C2CCCC2)cc1 (stereo not drawn),-5.5% (inactive)
25,C[N+](C)(C)c1ccccc1,10.3% (inactive)

row,Structure (SMILES),inhibition
1,Oc1ccc2ccccc2c1CN1CC=C(c2ccccc2)CC1,38.8% (inactive)
2,O=c1[nH]c(O)c(N=Nc2ccc3c(c2)OCCO3)c(=O)[nH]1,2.6% (inactive)
3,COC(=O)c1c(N)n(Cc2ccc(OC)cc2)c2nc3ccccc3nc12,0.2% (inactive)
4,CCn1nc(-c2cccs2)nc2c(=O)n(C)c(=O)nc1-2,8.9% (inactive)
5,CC(C)OC(=O)c1c(N)n(CC2CCCO2)c2nc3ccccc3nc12 (stereo not drawn),16.9% (inactive)
6,CCOC(=O)c1c(N)n(CCCOC(=O)c2ccco2)c2nc3ccccc3nc12,0.2% (inactive)
7,O=C1/C(=C\c2cc3c(cc2Cl)OCO3)N2CCC1CC2,57.2% (active)
8,CN(C)c1ccc(C=C(C#N)C#N)cc1,-8.3% (inactive)
9,Cc1cc2c(C(C)C)c(O)c(O)c(C=O)c2c(O)c1-c1c(C)cc2c(C(C)C)c(O)c(O)c(C=O)c2c1O,51.4% (active)
10,CCCCCCC(=O)c1c(O)n(-c2ccccc2OC)c(=O)[nH]c1=O,-8.9% (inactive)
11,O=C(CCl)NCC1CCCO1 (stereo not drawn),0.5% (inactive)
12,CCOC(=O)c1c(NS(=O)(=O)c2ccccc2)n(CCCOC)c2nc3ccccc3nc12,44.9% (inactive)
13,CC(C)CCNC(=O)c1c(N)n(CC2CCCO2)c2nc3ccccc3nc12 (stereo not drawn),23.9% (inactive)
14,O=[N+]([O-])c1ccc(N2CCOCC2)c2cccnc12,36.9% (inactive)
15,O=C1c2ccccc2C(=O)N1Cc1nc2ccccc2c(=O)n1-c1ccc(Br)cn1,-1.8% (inactive)
16,CN1CCN(S(=O)(=O)c2cnc(Cl)c(Br)c2)CC1,10.5% (inactive)
17,CCCCCCn1c(N)c(C(=O)NCCN2CCOCC2)c2nc3ccccc3nc21,23.2% (inactive)
18,Nc1c(C(=O)OC2CCCCC2)c2nc3ccccc3nc2n1CC1CCCO1 (stereo not drawn),24.9% (inactive)
19,CCCNC(=O)c1c(N)n(Cc2ccc3c(c2)OCO3)c2nc3ccccc3nc12,27.5% (inactive)
20,O=C1/C(=C\c2cc3c(cc2Br)OCO3)N2CCC1CC2,19.8% (inactive)
21,CCCCCn1c(N)c(C(=O)NCCN2CCOCC2)c2nc3ccccc3nc21,51.4% (active)
22,O=c1[nH]c(=S)n(Cc2ccc(F)cc2)c(O)c1C=NCC1CCCO1 (stereo not drawn),6.1% (inactive)
23,O=[N+]([O-])c1ccc(N2CCCC2)c2ccncc12,47.4% (inactive)
